Hit rate of the full screen: of about 2,000 compounds, about 100 (5%) were called active. This is one part of a sample in which actives are shown more often than they occur. No stated cut-off is given here; in the data, active means z-score above about 2; inactive means the rest.
Assay: supercomplex reporter luminescence per Hoechst cell count – Hoechst nuclei count (AID 1645838);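 further: control cybrid cells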;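 on z-score: higher means more mitochondrial supercomplex formation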
Conditions: Cells, luminescence/Hoechst cell count ratio; for z-score: stronger effect = higher value; for cell count: measured here: cell number, Hoechst nuclei count
[1] = library stock concentration (final well concentration not given) 46 uM
[2] = library stock concentration (final well concentration not given) 278 uM
[3] = library stock concentration (final well concentration not given) 1.67 mM
[4] = library stock concentration (final well concentration not given) 10 mM
[5] = library stock concentration (final well concentration not given) 80 uM
[6] = library stock concentration (final well concentration not given) 400 uM
[7] = library stock concentration (final well concentration not given) 2 mM

O=C(O)CCC/C=C\CC1C(=O)C[C@@H](O)[C@@H]1/C=C/[C@@H](O)COc1ccccc1 (some centres not stated)
z-score: 0.988 (inactive) | cell count: 5150

CCN(CC)C(=O)CCC/C=C\C[C@@H]1[C@@H](/C=C/[C@@H](O)CCc2ccccc2)[C@H](O)C[C@@H]1O
z-score: 0.309 (inactive) | cell count: 5000

CCCCCCCC/C=C\CCCCCCCCCCCC(N)=O
z-score: -0.128 (inactive) | cell count: 5640

CCCCCCCCCCCCCCCCCC(=O)NCCO
z-score: -0.675 (inactive) | cell count: 6070

O=C(C(=O)c1ccc(Cl)cc1)c1ccc(Cl)cc1
z-score [1]: 0.501 (inactive) | z-score [2]: 0.0434 (inactive) | z-score [3]: 0.0353 (inactive) | z-score [4]: -0.186 (inactive) | cell count [1]: 6500 | cell count [2]: 6290 | cell count [3]: 6800 | cell count [4]: 6380

NC(=NCC[C@H](N)C(=O)O)NO
z-score: -0.121 (inactive) | cell count: 4620

CCN(CC)c1ccc(C=NNC(=O)c2ccc(O)cc2)cc1
z-score [1]: -0.275 (inactive) | z-score [2]: -0.201 (inactive) | z-score [3]: -0.4 (inactive) | z-score [4]: 2.2 (active) | cell count [1]: 6830 | cell count [2]: 6590 | cell count [3]: 6690 | cell count [4]: 3360

CCCCC/C=C\C/C=C\C/C=C\C/C=C\CCCCNC(=O)c1ccc(O)cc1
z-score: -0.229 (inactive) | cell count: 5700

CCC(=C(CC)c1ccc(O)cc1)c1ccc(O)cc1
z-score [5]: 0.303 (inactive) | z-score [6]: 0.161 (inactive) | z-score [7]: -0.198 (inactive) | z-score [4]: -1.11 (inactive) | cell count [5]: 5780 | cell count [6]: 5910 | cell count [7]: 5930 | cell count [4]: 5450

CC(OC1OCCN(Cc2n[nH]c(=O)[nH]2)C1c1ccc(F)cc1)c1cc(C(F)(F)F)cc(C(F)(F)F)c1 (configuration not stated)
z-score [5]: -0.483 (inactive) | z-score [6]: -0.157 (inactive) | z-score [7]: -0.324 (inactive) | z-score [4]: 1.44 (inactive) | cell count [5]: 5120 | cell count [6]: 5200 | cell count [7]: 4790 | cell count [4]: 2820

CCCCCCCC/C=C\CCCCCCCC(=O)N[C@@H](CO)C(=O)O
z-score: 0.0618 (inactive) | cell count: 5160

NCC(=O)Nc1ccc(-n2nc(C(F)(F)F)cc2-c2ccc3c(ccc4ccccc43)c2)cc1
outcome (library stock 10 mM): inactive; censored for cell count | z-score [5]: -0.354 (inactive) | z-score [6]: -0.201 (inactive) | z-score [7]: 4.63 (active) | cell count [5]: 6120 | cell count [6]: 5230 | cell count [7]: 2710

Cc1nnsc1C(=O)Nc1ccc(-n2nc(C(F)(F)F)cc2C(F)(F)F)cc1
z-score: 0.284 (inactive) | cell count: 4970

CCCCCCCCCCCCCCC(=O)NCCO
z-score [1]: -0.0121 (inactive) | z-score [2]: 0.19 (inactive) | z-score [3]: -0.219 (inactive) | z-score [4]: 0.291 (inactive) | cell count [1]: 6780 | cell count [2]: 6410 | cell count [3]: 7210 | cell count [4]: 6620

CC(=O)c1cccc(NC(=O)CN2CCc3cc4c(cc3C2)OCCCO4)c1
z-score [5]: 0.0242 (inactive) | z-score [6]: 0.451 (inactive) | z-score [7]: -0.169 (inactive) | z-score [4]: 0.0588 (inactive) | cell count [5]: 4960 | cell count [6]: 4830 | cell count [7]: 4760 | cell count [4]: 4740

COc1cc2c(NC3CCN(C(C)C)CC3)nc(C3CCCCC3)nc2cc1OCCCN1CCCC1
z-score [1]: -0.551 (inactive) | z-score [2]: -0.34 (inactive) | z-score [3]: -0.454 (inactive) | z-score [4]: 0.796 (inactive) | cell count [1]: 6710 | cell count [2]: 5680 | cell count [3]: 6450 | cell count [4]: 1730

COc1cc2c(NC3CCN(CC4CCCCC4)CC3)nc(N3CCCN(C(C)C)CC3)nc2cc1OCCCN1CCCCC1
outcome (library stock 10 mM): inactive; censored for cell count | z-score [5]: -0.365 (inactive) | z-score [6]: -0.622 (inactive) | z-score [7]: 0.193 (inactive) | cell count [5]: 6230 | cell count [6]: 6560 | cell count [7]: 4370

COc1cc2nc(N3CCCN(C)CC3)nc(NC3CCN(Cc4ccccc4)CC3)c2cc1OC
z-score: -0.382 (inactive) | z-score [1]: -0.481 (inactive) | z-score [2]: -0.471 (inactive) | z-score [3]: 0.298 (inactive) | z-score [4]: 10.9 (active) | cell count: 5260 | cell count [1]: 6510 | cell count [2]: 6560 | cell count [3]: 5890 | cell count [4]: 2180

CCCCCC(=O)CC[C@H]1C(=O)C=C[C@@H]1C/C=C\CCCC(=O)O
z-score: 1.09 (inactive) | cell count: 5090

CC(C)(C)OC(=O)N1CCC(OC2CCNCC2)CC1
z-score [5]: 0.0198 (inactive) | z-score [6]: 0.196 (inactive) | z-score [7]: 0.447 (inactive) | z-score [4]: 0.428 (inactive) | cell count [5]: 4690 | cell count [6]: 4710 | cell count [7]: 4640 | cell count [4]: 4420

Cc1cc(CS(=O)(=O)c2ccccc2)cc(OCc2ccc(CN3CCCC3CO)cc2)c1 (configuration not stated)
z-score [1]: -0.0615 (inactive) | z-score [2]: -0.164 (inactive) | z-score [3]: -0.0708 (inactive) | z-score [4]: -0.221 (inactive) | cell count [1]: 5870 | cell count [2]: 5750 | cell count [3]: 5420 | cell count [4]: 5130

CCCCCCCCCCCCC/C=C/[C@@H](O)[C@H](CO)NC(=O)CCCCC
z-score: -0.258 (inactive) | cell count: 5330

CC(/C=C/C(=O)NO)=C\[C@@H](C)C(=O)c1ccc(N(C)C)cc1
outcome: inactive; censored for cell count

CN(C)c1ccc(C(=O)NCCCCCC(=O)NO)cc1
z-score: 0.156 (inactive) | cell count: 5320

Cc1ccc(C(=O)NCCCCCC(=O)Nc2ccccc2N)cc1
z-score [5]: 0.128 (inactive) | z-score [6]: 0.271 (inactive) | z-score [7]: 0.708 (inactive) | z-score [4]: 4.86 (active) | cell count [5]: 5180 | cell count [6]: 5260 | cell count [7]: 4840 | cell count [4]: 3070

CCOC(=O)NCCCC(=O)NCCc1ccccc1
z-score [1]: -0.07 (inactive) | z-score [2]: -0.00876 (inactive) | z-score [3]: -0.143 (inactive) | z-score [4]: -0.14 (inactive) | cell count [1]: 5970 | cell count [2]: 5710 | cell count [3]: 5220 | cell count [4]: 5550

Cc1ccc(NC(=O)CCCCCC(=O)Nc2ccccc2N)cc1
z-score: 1.29 (inactive) | cell count: 4790

CN(C)c1ccc(C(=O)NCCCCCCC(=O)NO)cc1
z-score: 6.25 (active) | cell count: 3650

CCCCC[C@H](O)/C=C/[C@@H]1[C@@H](CCCCCCC(=O)O)[C@H](O)C[C@@H]1O
z-score: -0.12 (inactive) | cell count: 5440

CC(C)CC[C@@H](O)[C@@H](C)C1CCC2C3CC=C4C[C@@H](O)CC[C@]4(C)C3CC[C@@]21C (some centres not stated)
z-score: -0.379 (inactive) | cell count: 5080

COC(=O)CCC[C@H](O)[C@H](O)CO
z-score: -0.313 (inactive) | cell count: 5480

CCCCCC/C=C\CCCC(=O)CC(=O)N[C@H]1CCOC1=O
z-score: 0.196 (inactive) | cell count: 5220

CCCCC(C)(C)[C@H](O)/C=C/[C@H]1[C@H](O)CC(=O)[C@@H]1CCCCCCC(=O)O
z-score: -0.22 (inactive) | cell count: 5310

O=C(O)c1cc(C(F)(F)F)ccc1N1CCC(OCc2ccccn2)C1 (configuration not stated)
z-score [5]: -0.188 (inactive) | z-score [6]: -0.142 (inactive) | z-score [7]: -0.236 (inactive) | z-score [4]: -0.254 (inactive) | cell count [5]: 6080 | cell count [6]: 6070 | cell count [7]: 6240 | cell count [4]: 5970

CCCCC[C@H](O)/C=C/[C@H]1CCC(=O)[C@@H]1C/C=C\CCCC(=O)O
z-score: 0.602 (inactive) | cell count: 5430

Cc1c(-c2ccc(-c3ccccc3F)cc2)nc2ccc(F)cc2c1C(=O)O
outcome (library stock 10 mM): inactive; censored for cell count | z-score [5]: -0.011 (inactive) | z-score [6]: 9.53 (active) | z-score [7]: 9.71 (active) | cell count [5]: 5350 | cell count [6]: 2330 | cell count [7]: 1790

CCC(NC(=O)c1c(C)c(-c2ccccc2)nc2ccccc12)c1ccccc1 (configuration not stated)
z-score [5]: -0.542 (inactive) | z-score [6]: -0.315 (inactive) | z-score [7]: -0.402 (inactive) | z-score [4]: -0.409 (inactive) | cell count [5]: 7010 | cell count [6]: 6770 | cell count [7]: 6520 | cell count [4]: 5870

Cc1c(Cc2ccc3ccccc3n2)c2cc(F)ccc2n1CC(=O)O
z-score [5]: -0.574 (inactive) | z-score [6]: -0.436 (inactive) | z-score [7]: -0.171 (inactive) | z-score [4]: -0.183 (inactive) | cell count [5]: 6030 | cell count [6]: 6070 | cell count [7]: 6110 | cell count [4]: 5700

O=C(O)CCC/C=C/C[C@@H]1[C@@H](CC[C@@H](O)CCc2ccccc2)[C@H](O)C[C@@H]1O
z-score: -0.13 (inactive) | cell count: 5360

Nc1ccccc1NC(=O)CCCCCCC(=O)Nc1ccccc1
z-score: 0.265 (inactive) | cell count: 5570

O=C(CCCCCCC(=O)Nc1ccccc1)NO
z-score: 0.328 (inactive) | outcome (library stock 10 mM): inactive; censored for cell count | z-score [5]: 0.428 (inactive) | z-score [6]: 2.1 (active) | z-score [7]: 10.2 (active) | cell count: 5300 | cell count [5]: 5490 | cell count [6]: 4770 | cell count [7]: 3220

CC(C)(C)C(=O)Nc1ccccc1
z-score: -0.189 (inactive) | cell count: 5010

CCCCCCCCCCCCCCCCSC[C@H](COP(=O)([O-])OCC[N+](C)(C)C)NC(=O)CCCCCCCCCCCCCCC
z-score: -0.387 (inactive) | cell count: 5820

C#CCC(Cc1cnc2nc(N)nc(N)c2n1)c1ccc(C(=O)NC(CCC(=O)O)C(=O)O)cc1 (configuration not stated)
outcome (library stock 278 µM): inactive; censored for cell count | outcome (library stock 1.67 mM): inactive; censored for cell count | outcome (library stock 10 mM): inactive; censored for cell count | z-score [1]: 1.41 (inactive) | cell count [1]: 2070

CCCCCCCCCCCCCCC(=O)N[C@H]1CCOC1=O
outcome: inactive; censored for cell count

CSCCC(NC(=O)C(CC(C)C)NC(=O)CNC(=O)C(NC(=O)C(Cc1ccccc1)NC(=O)C(CO)NC(=O)C(CC(=O)O)NC(=O)[C@H](NC(=O)C(CCCCN)NC(=O)C(N)Cc1cnc[nH]1)C(C)O)C(C)C)C(N)=O (some centres not stated)
z-score [5]: -0.214 (inactive) | z-score [6]: -0.449 (inactive) | z-score [7]: -0.151 (inactive) | z-score [4]: -0.389 (inactive) | cell count [5]: 6630 | cell count [6]: 6610 | cell count [7]: 6500 | cell count [4]: 6040

Cn1ncnc1C1c2n[nH]c(=O)c3cc(F)cc(c23)NC1c1ccc(F)cc1 (configuration not stated)
outcome (library stock 10 mM): inactive; censored for cell count | z-score [5]: 1.87 (inactive) | z-score [6]: 3.69 (active) | z-score [7]: 6.89 (active) | cell count [5]: 3700 | cell count [6]: 2650 | cell count [7]: 1700

CC#C[C@]1(O)CC[C@@H]2[C@@H]3CCC4=CC(=O)CCC4=C3C(c3ccc(N(C)C)cc3)C[C@@]21C (some centres not stated)
z-score [5]: -0.535 (inactive) | z-score [6]: -0.414 (inactive) | z-score [7]: -0.596 (inactive) | z-score [4]: -0.985 (inactive) | cell count [5]: 5620 | cell count [6]: 5640 | cell count [7]: 5480 | cell count [4]: 4850

Cc1cc(C)cc(NC(=O)Nc2ccc(S(N)(=O)=O)cc2)c1
z-score [5]: -0.282 (inactive) | z-score [6]: -0.269 (inactive) | z-score [7]: -0.436 (inactive) | z-score [4]: -0.561 (inactive) | cell count [5]: 5270 | cell count [6]: 5260 | cell count [7]: 5280 | cell count [4]: 5230

CCCCCC(=O)CC[C@H]1[C@H](O)CC(=O)[C@@H]1C/C=C\CCCC(=O)O
z-score: 0.0242 (inactive) | cell count: 5260

CCCCC[C@@H](O)CC[C@H]1[C@H](O)CC(=O)[C@@H]1CCCCCCC(=O)O
z-score: 0.414 (inactive) | cell count: 5360

CCCCCC(=O)CC[C@H]1[C@H](O)CC(=O)[C@@H]1CCCCCCC(=O)O
z-score: 3.62 (active) | cell count: 3870
